# Where “and” joins values, the source holds several entries; their conditions need not be identical. Equal entries are not always repeated. The panel holds about 83,000 compounds, 20% with a hit somewhere; the sample as a whole holds those more often.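 For each line, cells grew in 96-well plates with the test compound present at a single concentration for 48 hours.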 Calls of active or inactive are those of the source. Rule for the calls: active = growth percent below 10; inactive = the rest.
# Test system: MDA-MB-468 breast
# Assay: NCI-60 one-dose screen, 48 h (100 = growth as untreated, 0 = no growth, -100 = all killed)
# Conditions: 10 µM unless noted
row,SMILES,growth
1,CCN(CC)Cc1cc(Nc2ccnc3ccc(OC)cc23)ccc1O,-3.96% (active)
2,COc1ccc(/C=N/NC(=O)c2cnn3c2NC(c2ccccc2)C3)cc1OC1CCCC1 (stereo not given),91.1% (inactive)
3,CNC(=O)NCC1OC(n2cnc3c(NC(=O)Nc4ccccc4)ncnc32)C2OC(C)(C)OC12 (stereo not given),101% (inactive)
4,Clc1ccc2c(NCCCn3ccnc3)c3oc4ccccc4c3nc2c1,39.7% (inactive)
5,CCOC(=O)c1cc(N)nc2ccccc12,106% (inactive)
6,N[C@@H]1CCC[C@H]1NCCCCN1C(=O)c2cccc3cccc(c23)C1=O,53.9% (inactive)
7,NS(=O)(=O)c1cccc(Nc2nc(SCC(=O)c3ccc(Br)cc3)nc3ccccc23)c1,61.3% (inactive)
8,CC(C)OP(=O)(O)c1ncc(-c2ccc(C(F)(F)F)cc2)c(NC2CCCCCC2)n1,28% (inactive)
9,CCOC(=O)C(NC(=O)C(Cl)Cl)C(O)c1ccccc1 (stereo not given),102% (inactive)
10,CCCC#CCN(CC)CC,99.1% (inactive)
11,CC1(C)NCCC[C@]2(C)[C@H]3CC[C@H]4[C@H]5[C@H](C(=O)/C=C/c6cccnc6)CCC[C@]5(CO)CC[C@@]4(C)[C@]3(C)CC[C@@H]12,-12.6% (active)
12,CCN(CC)c1ccc(N=C2C=CC(=O)C=C2NC(C)=O)cc1,98.7% (inactive)
13,O=c1[nH]nc(-c2ccc(Br)cc2)cc1Cc1ccc(O)cc1,107% (inactive)
14,O=C(Nc1ccc(Cl)cc1Cl)Nc1ccc(-c2cccnc2)cc1N1CCC(CO)CC1,23% (inactive)
15,COc1ccc(N2CCN(C3=C(Cl)C(=O)c4ncccc4C3=O)CC2)cc1,-57.8% (active)
16,O=S(=O)(Nc1ccc(F)cc1)c1ccc(-c2cnc(C3CC3)o2)cc1,4.54% (active)
17,CN1C/C=C\CCOc2cccc(c2)-c2ccnc(n2)Nc2cccc(c2)C1,-58.2% (active)
18,C=C(C)[C@@H]1C[C@@H]2Cc3cc(Cl)ccc3N1O2,96% (inactive)
19,CO[C@H]1/C=C/O[C@@]2(C)Oc3c(C)c(O)c4c(O)c(c(/C=N/N5C(C)CN(Cc6ccccc6)CC5C)c(O)c4c3C2=O)NC(=O)/C(C)=C\C=C\[C@H](C)[C@H](O)[C@@H](C)[C@@H](O)[C@@H](C)[C@H](OC(C)=O)[C@@H]1C (stereo not given in full),65.1% (inactive)
20,COc1cc(/C(C#N)=C/c2nc3c(N4CCOCC4)nc(Cl)nc3n2C)cc(OC)c1OC,15% (inactive)

row,SMILES,growth
1,CC1=NN(c2nc(SCC(=O)Nc3nc4ccc(C)cc4s3)nc(-c3ccccc3)c2C#N)C(=O)C1,111% (inactive)
2,N#CC1=C(N)Oc2c(ccc3cccnc23)C1c1ccccc1 (stereo not given),-7.81% (active)
3,Cc1cc2cc3cc(C)c(N(C)C)cc3nc2cc1N(C)C,23.9% (inactive)
4,Nc1nc(Nc2cc(Cl)cc(Cl)c2)nn1S(=O)(=O)c1ccc2ccccc2c1,66.3% (inactive)
5,CCN(CC)CCNC(Cc1ccccc1)c1ccc(OCc2ccccc2)cc1 (stereo not given),66.4% (inactive)
6,C/C(=C(/c1ccccc1)c1ccc(OCC(O)CN2CCOCC2)cc1)c1ccccc1 (stereo not given),85.1% (inactive)
7,CC[C@@H]1O[C@H](O[C@@H](c2cnc[nH]2)[C@H](NC(=O)c2nc([C@H](CC(N)=O)NC[C@@H](N)C(N)=O)nc(N)c2C)C(=O)N[C@H](C)[C@H](O)[C@H](C)C(=O)N[C@@H](C(=O)NCCc2nc(-c3nc(C(=O)NCCCCN=C(N)N)cs3)cs2)[C@@H](C)O)[C@H](O[C@@H]2O[C@H](CO)[C@H](O)[C@H](OC(N)=O)[C@@H]2O)[C@H](C)[C@@H]1C,57% (inactive)
8,Cc1ccc(NC(=O)c2ccc(CN3CCN(C)CC3)cc2)cc1Nc1nccc(-c2cccnc2)n1,70.9% (inactive) and 73.4% (inactive)
9,COC(=O)c1c2c(n3ccc(C)cc13)C(=O)c1ccccc1C2=O,86.3% (inactive)
10,COc1cc(/C=C/C(=O)c2ccc(NC(=O)CSc3nnc(-c4ccc(-c5nc6ccc(Cl)cc6[nH]5)cc4)o3)cc2)cc(OC)c1OC,103% (inactive)
11,COc1ccc(-c2nc(SCCC(C)C)nc(N/N=C\c3ccccc3O)c2C#N)cc1,88.6% (inactive)
12,COc1ccc(S(=O)(=O)Oc2ccc(-c3sc4cc(OS(=O)(=O)c5ccc(OC)cc5)ccc4c3C(=O)c3ccc(OCCN4CCCCC4)cc3)cc2)cc1,94.3% (inactive)
13,CCOC(=O)CSc1nnc(-c2cc3c([nH]c4ccccc43)c(-c3cccc(O)c3)n2)n1-c1ccc(C)cc1,27.2% (inactive)
14,CCCCOC(=O)OCc1cc(=O)c(O)co1,97.5% (inactive)
15,Cc1ccn2c3c(c(C(=O)O)c2c1)C(=O)c1ccccc1C3=O,84.7% (inactive)
16,CS(=O)(=O)Nc1cc(-c2ccc3ncnc(Nc4ccc(F)c(Cl)c4)c3c2)cnc1Cl,-43.3% (active)
17,C=C(C)[C@@H]1CC[C@@]2(C(=O)O)CC[C@]3(C)C(CCC4[C@@]5(C)CCC(OS(=O)(=O)c6ccccc6)C(C)(C)C5CC[C@]43C)C12 (stereo not given in full),53.9% (inactive)
18,Oc1c(Cl)cc(Cl)c2ccc(Cn3cc(-c4ccc(C(F)(F)F)cc4)nn3)nc12,39.6% (inactive)
19,Cc1c(Cl)cc(Cl)c(N)c1Cl,111% (inactive)
20,[2H]C([2H])([2H])Oc1ccc(F)cc1/C=C/C(=O)/C=C(O)/C=C/c1cc(F)ccc1OC([2H])([2H])[2H],91.6% (inactive)
